Hits are enriched below; roughly 0.78% of the tested compounds scored in any of these assays.
GLS inhibitor: inhibitors of human glutaminase (GLS); O94925; GLS enzymatic activity, qHTS titration; Potency, µM (highest dose often 45.5 µM), for inactives: top-dose activity change, negative = inhibition, actives largely listed as inhibitors; 410,000 tested, 0.21% active; also: potency is read from the fitted curve at half-maximal effect; % is scaled to controls: 0 for no effect and ±100 for the full control effect
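Coupled fluorescence readout: glutamate oxidase/HRP/Amplex Red detect glutamate formed by hKGA from L-glutamine (1 mM solution added). Buffer 45 mM KH2PO4 pH 8.2, 0.02% Tween-20; reads at t0 and 30 min RT.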
Tb PGK inh: blocks T. brucei phosphoglycerate kinase. P07378. 380,000 tested, 0.043% active. Potency, µM (titrated, usually from 57.5 µM), without a hit: at the top dose activity change, negative = inhibition, actives largely listed as inhibitors. PGK/GAPDH coupled, Kinase-Glo luminescence, 60 min; also: potency is read from the fitted curve at half-maximal effect; % is scaled to controls: 0 for no effect and ±100 for the full control effect; nearly all actives have a fitted effect of over 60% in size
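Luminescent ATP detection (Kinase-Glo Plus) follows a 60-minute room-temperature incubation, with wells lacking PGK as controls. Buffer: 100 mM TEA (pH 7.6), 5 mM MgCl2, 0.01% Tween-20. Coupling enzyme GAPDH (100 nM final) supplies unstable 1,3-BPG in-well.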
PI4K2A inh: PI4K2A (human) kinase inhibition | Q9BTU6 | purified PI4K2A, ADP-Glo luminescence, 1 h; hits give low values | activity change, negative = inhibition, % at 76.9 µM | 420,000 tested, 0.13% active | AID 1346378; in the data active = activity change below about -50%; inconclusive = mostly about -30% to -49%;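 also: -100% = wells without enzyme as full effect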
Target sequence (Q9BTU6 whole entry, looked up): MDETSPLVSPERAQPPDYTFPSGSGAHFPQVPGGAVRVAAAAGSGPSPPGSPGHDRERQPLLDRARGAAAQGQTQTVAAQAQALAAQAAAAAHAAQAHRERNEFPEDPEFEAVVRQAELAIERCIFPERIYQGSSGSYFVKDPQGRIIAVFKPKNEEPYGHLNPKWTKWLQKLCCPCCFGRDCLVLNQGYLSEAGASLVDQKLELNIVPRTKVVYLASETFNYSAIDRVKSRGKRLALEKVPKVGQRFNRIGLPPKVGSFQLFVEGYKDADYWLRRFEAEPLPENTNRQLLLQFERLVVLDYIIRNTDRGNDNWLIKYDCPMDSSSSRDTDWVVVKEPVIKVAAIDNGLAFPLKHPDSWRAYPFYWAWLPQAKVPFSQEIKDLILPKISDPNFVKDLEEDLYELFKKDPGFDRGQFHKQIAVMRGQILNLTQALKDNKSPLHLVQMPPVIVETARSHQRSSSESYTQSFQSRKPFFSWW
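In this quantitative HTS, ADP production by PI4K2A was quantified luminescently after 1 h at ambient temperature; 100 microM adenosine served as plate-quality control.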
PINK1 modulator: changes PINK1 expression | PINK1 immunofluorescence, high-content cytometry, 24 h | Potency, µM (highest dose often 76.6 µM), for the others: top-dose activation (PINK1 increase), most hits filed as activators | 410,000 tested, 0.2% active | AID 624263; active = well fitted activation curve with a large enough effect; inconclusive = small, poorly fitted or top-dose-only effect; cell line not stated here; also: potency is read from the fitted curve at half-maximal effect; % of control where 0% means no effect; nearly all actives have a fitted effect of over 65% in size
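Stable cell line treated 24 h with compounds at 5 concentrations (CCCP controls), then fixed and immunostained for PINK1 plus nuclear and cell stains; PINK1 immunofluorescence quantified by laser-scanning microplate cytometry.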
CCT chaperon mod: cytosolic chaperonin activity modulation | purified chaperonin ATPase assay, HTRF ADP detection, 30 min | activity change, % (no concentration beside the values), hits read low | 360,000 tested, 0.3% active | AID 651819; in the data active = activity change below about -30%; also: % is scaled to controls: 0 for no effect and ±100 for the full control effect
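We incubate TRiC, 40 or 20 nM final, with library compounds at 76 uM and 10 uM ATP for 30 min at 37 °C. ADP formed is detected with Transcreener HTRF reagents after 30 min at room temperature.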
An asterisk follows results filed as active; i = inactive; ? = inconclusive; nt = no result given; ! = repeats disagree; [ ] = another dose, or the depositor's remark. Unless noted, calls follow the shape of the dose curve; as a rule, active = well fitted curve in the direction sought with a large enough effect; inconclusive = small, poorly fitted or top-dose-only effect, or another doubt; inactive = no such curve, though single readings can be large; an effect the other way counts as inactive or inconclusive.

SMILES	GLS inhibitor	Tb PGK inh	PI4K2A inh	PINK1 modulator	CCT chaperon mod
CCC(=O)C(CCN(C)C)(c1ccccc1)c1ccccc1	nt	nt	1	nt	nt
CCON=C(CC)C1=C(O)CC(c2c(C)cc(C)cc2C)CC1=O (stereo not given)	1%[99.4 µM]	nt	nt	nt	nt
CCOc1ccc(-c2c(C)n(-c3ccc(OCC)cc3)c3[n+]2CCCCC3)cc1	0%	8%	6	10µM*	-2
C#CC(O)(C=CCl)CC (stereo not given)	nt	nt	-1	nt	nt
CN(C)[C@H]1C(=O)C(C(N)=O)=C(O)[C@]2(O)C(=O)C3=C(O)c4c(O)cccc4[C@@](C)(O)[C@H]3C[C@@H]12	-22%[20 µM]	nt	nt	nt	nt
COc1ccc(OC)c(N=Cc2c(O)n(Cc3ccccc3)c(=S)[nH]c2=O)c1	-25%	9%	0	35µM*	-3
CCOc1ccc(N2C(=O)/C(=C/c3ccco3)C(=O)NC2=S)cc1	1.8µM*	?	-81*	2%	-2
Cc1cccc(-n2c(O)c(/C=C3/C(c4ccccc4)=Nc4ccccc43)c(=O)[nH]c2=O)c1	-3%	-9%	-11	3%	-44*
CCN(CCNc1ccc([N+](=O)[O-])c2cccnc12)S(=O)(=O)c1ccccc1	-6%	i	2	40µM*	3
N#Cc1cc(NC(=O)c2ccc(Cl)cc2)ccc1Sc1ccccc1	-13%	nt	-3	25µM*	3
CCc1ccc(C2CCNCC2)cc1	nt	nt	1	nt	nt
CCN(CCNc1ccc([N+](=O)[O-])c2cccnc12)S(=O)(=O)c1ccc(Cl)cc1	9%	5%	-9	-2%	0
O=[N+]([O-])c1ccc(Cl)c(Cl)c1Cl	12%	2%	0	0%	0
Cc1cc(OCC(=O)N2C[C@H]3C[C@@H](C2)c2cccc(=O)n2C3)c2c(C)c(C)c(=O)oc2c1	-7%	i	-2	3%	-59*
CCOC(=O)c1cccc(-[n+]2c(-c3ccccc3)cc(-c3ccccc3)cc2-c2ccccc2)c1	8%	-8%	-3	25µM*	-4
Cn1ncnc2c(=O)n(C)c(=O)nc1-2	-9%	?	-52*	-4%	0
CN1/C(=C\C=C2C(=O)NC(=S)NC2=O)C(C)(C)c2ccccc21	11%	-8%	-2	35µM*	-2
CC(C)=CCN1CC[C@@]2(C)c3cc(O)ccc3C[C@@H]1[C@@H]2C	nt	nt	i	nt	nt
CCOC(=O)c1ccc(-[n+]2c(-c3ccccc3)cc(-c3ccccc3)cc2-c2ccccc2)cc1	1%	-3%	-4	?	-4
Sc1ccccc1Cl	nt	nt	2	nt	nt
N#CC(C#N)=Cc1ccc(N2CCCC2)cc1	2%	2%	3	1%	-46*
Cc1c(C)c2ccc(OCC(=O)N3C[C@H]4C[C@@H](C3)c3cccc(=O)n3C4)c(C)c2oc1=O	3%	1%	3	0%	-2
CC#C[C@]1(O)CC[C@H]2[C@@H]3C[C@H](C)C4=CC(=O)CC[C@]4(C)[C@H]3CC[C@@]21C	nt	nt	-5	nt	nt
COc1cc(/C=C2\C(=O)NC(=O)N(CCc3ccc(F)cc3)C2=O)ccc1O	7%	-1%	-53*	4%	1
CCOC(=O)C1CCN(/C=C2\C(=O)NC(=S)N(CC)C2=O)CC1	37%	i	-2	-2%	-1
SMILES	GLS inhibitor	Tb PGK inh	PI4K2A inh	PINK1 modulator	CCT chaperon mod
CCOC(=O)C1CCN(/C=C2/C(=O)NC(=S)N(c3cccc(OC)c3)C2=O)CC1	-8%	-10%	-4	1%	-42*
Cc1cccc(-n2c(/C=C/c3ccc([N+](=O)[O-])o3)nc3ccccc3c2=O)c1	4%	-7%	8	10%	-1
O=[N+]([O-])c1ccc(N2CCCCCC2)c2nonc12	5%	2%	-5	40µM*	1
CCO[C@H]1O[C@@H]2OC3(C)CC[C@H]4[C@H](C)CC[C@@H]([C@H]1C)[C@@]24OO3	nt	nt	2	nt	nt
O=[N+]([O-])c1ccc(N2CCCCC2)c2ncccc12	0%	-5%	-3	0%	-3
CN(C)[C@@H]1C(=O)C(C(N)=O)=C(O)[C@@]2(O)C(=O)C3=C(O)c4c(O)cccc4[C@@](C)(O)C3[C@H](O)C12 (stereo not given in full)	10µM*!	-30%	-26	0%	-2
COc1ccc(N=Cc2c(O)n(Cc3ccccc3)c(=S)[nH]c2=O)c(OC)c1	-13%	8%	-3	1%	1
O=c1[nH]sc2cc(F)ccc12	7.9µM*	6%	-3	0%	0
COc1ccc2c3c1OC1C(O)C=CC4[C@@H](C2)NCC[C@]314 (stereo not given in full)	0%[99.4 µM]	nt	nt	nt	nt
CCOc1cccc(=NC2CCCCC2)c2c(C)n(C)c(C)c12	7%	5%	-2	16µM*	-4
CCOc1ccccc1N=C1SCCCN1C	-11%	-3%	-2	5%[38.3 µM]	1
Cc1c(NS(=O)(=O)c2ccccc2)ccc([N+](=O)[O-])c1Cl	11%	-3%	-1	16µM*	1
O=c1c2ccccc2nc(/C=C/c2ccc([N+](=O)[O-])o2)n1-c1ccc(O)cc1	-8%	-18%	-3	40µM*	2
CCN1CCCC1CNC(=O)C(O)(c1ccccc1)c1ccccc1 (stereo not given)	nt	nt	4	nt	nt
CN1C2CCC(C)(C)C1CC(OC(=O)C(O)(c1cccs1)c1cccs1)C2 (stereo not given)	nt	nt	1	nt	nt
Cc1[nH]n(-c2ccccc2)c(=O)c1C(c1ccc([N+](=O)[O-])cc1)c1c(C)[nH]n(-c2ccccc2)c1=O	-5%	-16%	?	40µM*	-1
C=C/C=C/CC1=C(C)[C@@H](OC(=O)[C@@H]2[C@@H](/C=C(\C)C(=O)OC)C2(C)C)CC1=O (tested in a mixture with another compound)	-3%	nt	nt	nt	nt
ClC[C@H]1CO1 (tested in a mixture with another compound)	-5%	nt	nt	nt	nt
COc1cc2c(cc1OC)[C@@H]1C(=O)c3ccc(OC)c(CC=C(C)C)c3OC1CO2 (stereo not given in full)	nt	nt	nt	20µM*	nt
